# Whole data set: some 81,000 sequences, median “one-hybrid fitness for binding parS DNA” near -0.17, cut for the highest 2% near 0.51. For the sample, the highest values were picked, then their nearest neighbours and some sequences at random.
# B1: Caulobacter ParB omega fusion; a variant is named by its letters at X, in order, B8GW30 (parent)
# chain: MESVVVGEPGMSEGRRGLGRGLSALLGEVDAAPAQAPGEQLGGSREAPIEILQRNPDQPRRTFREEDLEDLSNSIREKGVLQPILVRPSPDTAGEYQIVAGERAWRAAQRAGLKTVPIMVRELDDLAVLEIGIIENVQRADLNVLEEALSYKVLMEKFERTQENIAQTIGKSXSHVANXMRLLXLPDEVQSYLVSGELTAXHARAIAAAADPVALAKQIIEGGLSVRETEALARKAPNLSAGKSKGGRPPRVKDTDTQALESDLSSVLGLDVSIDHRGSTGTLTITYATLEQLDDLCNRLTRGI
# Variants of: B1
# Assay: one-hybrid fitness for binding parS DNA (scaled: cognate 1, non-cognate 0); higher = stronger binding
# Settings: with parS DNA site
# How it was run: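 In E. coli USO, a HIS3 reporter with its site placed 19 bp from the promoter was used to select Caulobacter ParB variants randomised at four specificity codons. Growth lasted 48 hours at 37°C on histidine-free M9 containing 0.1 mM IPTG and 5 mM 3-AT. Fitness was taken as the log change in variant-to-wild-type read ratio from Illumina sequencing of pre- and post-selection plasmids, rescaled between the non-cognate and cognate sites.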
row,Variant,one-hybrid fitness for binding parS DNA
1,AMKF,≤ 0.2
2,SCQY,≤ 0.2
3,YPKA,≤ 0.2
4,IKCR,≤ 0.2
5,AFFR,≤ 0.2
6,MTRW,≤ 0.2
7,RQRN,0.451
8,RQHS,0.988
9,RQHP,≤ 0.2
10,RQHN,0.425
11,RQRS,0.918
12,RQGP,≤ 0.2
13,RQGN,0.441
14,RQRD,≤ 0.2
15,RQGS,0.978
16,KTML,≤ 0.2
17,PITI,≤ 0.2
18,GSLR,≤ 0.2
19,VPIR,≤ 0.2
20,RDEG,≤ 0.2
21,RTEG,0.893
22,RREK,≤ 0.2
23,RHEG,0.898
24,RTEQ,≤ 0.2
25,RTEF,0.202

row,Variant,one-hybrid fitness for binding parS DNA
1,RCEG,0.915
2,RPEG,≤ 0.2
3,RHEP,≤ 0.2
4,RREG,0.915
5,RHEH,≤ 0.2
6,RREY,0.295
7,TLIV,≤ 0.2
8,SWMS,≤ 0.2
9,PFMN,≤ 0.2
10,ASAS,≤ 0.2
11,TTEV,≤ 0.2
12,EKIY,≤ 0.2
13,VYPH,≤ 0.2
14,PRMG,≤ 0.2
15,VNWT,≤ 0.2
16,LVHA,≤ 0.2
17,SFKQ,≤ 0.2
18,RMEL,≤ 0.2
19,RKEF,≤ 0.2
20,RAEG,0.852
21,RKED,≤ 0.2
22,RIEI,≤ 0.2
23,RKEG,0.949
24,RAEP,≤ 0.2
25,RMEI,≤ 0.2

row,Variant,one-hybrid fitness for binding parS DNA
1,RAEH,≤ 0.2
2,RMEG,0.86
3,RIED,≤ 0.2
4,RIEG,0.771
5,HTCW,≤ 0.2
6,CSFT,≤ 0.2
7,DPQT,≤ 0.2
8,PMYE,≤ 0.2
9,ASIR,≤ 0.2
10,DFEG,≤ 0.2
11,RLEG,0.925
12,RGEG,0.474
13,RFEG,0.731
14,REEG,≤ 0.2
15,RLEN,0.4
16,RLED,≤ 0.2
17,RSEG,0.802
18,NFEG,≤ 0.2
19,HYRI,≤ 0.2
20,IEVV,≤ 0.2
21,YPPA,≤ 0.2
22,NRYK,≤ 0.2
23,SSLC,≤ 0.2
24,PCWL,≤ 0.2
25,TTWY,≤ 0.2

row,Variant,one-hybrid fitness for binding parS DNA
1,CCRS,≤ 0.2
2,RMFG,1
3,RMAG,1.01
4,RMFK,≤ 0.2
5,RMAD,0.207
6,RMAP,0.205
7,RMFY,0.492
8,LSRQ,≤ 0.2
9,RFMR,≤ 0.2
10,RIPY,0.232
11,RIPM,≤ 0.2
12,RIPC,0.626
13,RIIC,0.901
14,RIIM,0.273
15,RIIF,≤ 0.2
16,SCFV,≤ 0.2
17,QTMW,≤ 0.2
18,SRTC,≤ 0.2
19,RIWN,0.455
20,RIGT,0.924
21,RIGK,≤ 0.2
22,RIWT,0.83
23,RIGQ,0.204
24,RICK,0.208
25,RICD,≤ 0.2

row,Variant,one-hybrid fitness for binding parS DNA
1,RICT,0.853
2,RIWF,0.282
3,RIQN,0.449
4,RIQT,0.886
5,RIQP,≤ 0.2
6,LPLM,≤ 0.2
7,WSVC,≤ 0.2
8,AQMM,≤ 0.2
9,DELW,≤ 0.2
10,QKSV,≤ 0.2
11,HVTI,≤ 0.2
12,GLLA,≤ 0.2
13,RIST,0.929
14,RIYD,≤ 0.2
15,RISF,0.21
16,RINN,0.469
17,RIDF,0.257
18,RIYT,0.926
19,RINT,0.914
20,RIYP,0.203
21,RIDR,≤ 0.2
22,RIDT,0.725
23,RINP,≤ 0.2
24,RISQ,≤ 0.2
25,NRPF,≤ 0.2

row,Variant,one-hybrid fitness for binding parS DNA
1,CRDC,≤ 0.2
2,QFLC,≤ 0.2
3,PTYG,≤ 0.2
4,RARL,≤ 0.2
5,GSHT,≤ 0.2
6,MNLG,≤ 0.2
7,RIRK,≤ 0.2
8,RIRR,≤ 0.2
9,RIRT,0.848
10,WPQC,0.245
11,SGVD,≤ 0.2
12,RIAS,1.04
13,RIFD,≤ 0.2
14,RIAN,0.432
15,RIFS,0.995
16,RIAD,0.212
17,RIFP,0.206
18,VTEW,≤ 0.2
19,YCGR,≤ 0.2
20,AFAS,≤ 0.2
21,ARMN,≤ 0.2
22,VELC,≤ 0.2
23,RNNM,0.28
24,RNDC,0.617
25,RNNC,0.869

row,Variant,one-hybrid fitness for binding parS DNA
1,RNDD,≤ 0.2
2,RNNK,≤ 0.2
3,RNDY,0.256
4,RLSQ,≤ 0.2
5,RFSG,0.97
6,NFSG,≤ 0.2
7,RMSG,1.02
8,RKSY,0.366
9,RKSK,≤ 0.2
10,RKSG,0.928
11,RMSK,≤ 0.2
12,RLSG,1.01
13,RMSR,≤ 0.2
14,DFSG,≤ 0.2
15,RLSF,0.246
16,NHHN,≤ 0.2
17,WADR,≤ 0.2
18,REQN,≤ 0.2
19,AVAR,≤ 0.2
20,GWDC,≤ 0.2
21,RDVW,≤ 0.2
22,SSNE,≤ 0.2
23,RTSY,0.489
24,RSSK,≤ 0.2
25,RSSG,0.993

row,Variant,one-hybrid fitness for binding parS DNA
1,RTSG,1
2,RDSG,≤ 0.2
3,RISG,1.01
4,RTSQ,≤ 0.2
5,RISK,≤ 0.2
6,RPSG,≤ 0.2
7,RISY,0.477
8,RESG,0.217
9,RCSG,0.997
10,EQLF,≤ 0.2
11,KYRN,≤ 0.2
12,QKYR,≤ 0.2
13,DTLV,≤ 0.2
14,PHRR,≤ 0.2
15,DRAS,≤ 0.2
16,GTSE,≤ 0.2
17,LHRT,≤ 0.2
18,RCDN,0.376
19,RRRN,0.788
20,RRYN,0.557
21,RPYN,≤ 0.2
22,RCRN,0.387
23,RCYN,0.545
24,KAEG,≤ 0.2
25,AMIC,≤ 0.2

row,Variant,one-hybrid fitness for binding parS DNA
1,RWAA,0.378
2,EFAA,≤ 0.2
3,RCAA,0.596
4,RGAA,0.32
5,RSAA,0.554
6,RFAA,0.559
7,RPAA,≤ 0.2
8,RDAA,≤ 0.2
9,RFFA,0.492
10,QVSF,≤ 0.2
11,LAKQ,≤ 0.2
12,WWDC,≤ 0.2
13,RWHK,≤ 0.2
14,RQAD,≤ 0.2
15,RQFT,0.759
16,RQAN,0.419
17,RQAT,0.884
18,RQFR,≤ 0.2
19,RQFQ,≤ 0.2
20,MIFS,≤ 0.2
21,SNTE,≤ 0.2
22,YHPR,≤ 0.2
23,RCGL,≤ 0.2
24,LEEV,≤ 0.2
25,SVPL,≤ 0.2

row,Variant,one-hybrid fitness for binding parS DNA
1,GMVS,≤ 0.2
2,QIKS,≤ 0.2
3,RDWT,≤ 0.2
4,RSWT,0.756
5,RCWT,0.908
6,RMWT,0.904
7,RMWH,0.231
8,RPWT,≤ 0.2
9,REWT,≤ 0.2
10,RGWT,0.388
11,RMWN,0.43
12,TNVG,≤ 0.2
13,AFWR,≤ 0.2
14,TISC,≤ 0.2
15,RCEF,≤ 0.2
16,RSFS,1.01
17,RCFS,1.03
18,RPFS,≤ 0.2
19,RCFD,≤ 0.2
20,RSFP,≤ 0.2
21,RSFD,≤ 0.2
22,QAPG,≤ 0.2
23,YKDR,≤ 0.2
24,IDIG,≤ 0.2
25,RRSG,0.711

row,Variant,one-hybrid fitness for binding parS DNA
1,RRCG,0.758
2,RRCN,0.452
3,RRYK,≤ 0.2
4,RRYG,0.769
5,RRGY,0.361
6,RRGF,≤ 0.2
7,RRYR,≤ 0.2
8,RRCR,≤ 0.2
9,RRGG,0.698
10,RRSY,0.46
11,DRSG,≤ 0.2
12,QRNI,≤ 0.2
13,RLLW,0.241
14,FRGV,≤ 0.2
15,TALQ,≤ 0.2
16,TKKR,≤ 0.2
17,PENA,≤ 0.2
18,HIPD,≤ 0.2
19,EYSL,≤ 0.2
20,RRNE,≤ 0.2
21,DRRG,≤ 0.2
22,RRQY,0.441
23,RRNG,0.704
24,NRRG,≤ 0.2
25,NRNG,≤ 0.2

row,Variant,one-hybrid fitness for binding parS DNA
1,RRRG,0.706
2,RRDG,0.888
3,DRDG,≤ 0.2
4,RRQG,0.727
5,RRQQ,≤ 0.2
6,YVYG,≤ 0.2
7,RGYW,≤ 0.2
8,HTNV,≤ 0.2
9,TDNV,≤ 0.2
10,ASRA,≤ 0.2
11,KASS,≤ 0.2
12,EPDT,≤ 0.2
13,GAHV,≤ 0.2
14,SLDA,≤ 0.2
15,LSDS,≤ 0.2
16,IIGF,≤ 0.2
17,RRHY,0.446
18,RRHG,0.72
19,RRHM,0.424
20,RRLG,0.794
21,RRLR,≤ 0.2
22,RRLK,≤ 0.2
23,PSWH,≤ 0.2
24,LPFA,0.253
25,KMLG,≤ 0.2

row,Variant,one-hybrid fitness for binding parS DNA
1,FRSR,≤ 0.2
2,LSWR,≤ 0.2
3,TGKS,≤ 0.2
4,LTAC,≤ 0.2
5,RKCT,0.803
6,RKSF,≤ 0.2
7,RKSQ,≤ 0.2
8,RKNT,0.723
9,RKST,0.749
10,RKNK,≤ 0.2
11,RKWT,0.759
12,RKWP,≤ 0.2
13,RKCY,0.369
14,RKWH,≤ 0.2
15,RKCK,≤ 0.2
16,RKNM,0.234

# Source: a collection of fitness landscapes (doi:10.1016/j.celrep.2020.107928)
